# Only some compounds are listed: those with a hit (about 5.2% of all), similar ones and a draw of the others.
# NRP1-CendR mod: NRP-1/CendR interaction modulation; O14786; FAM-RPARPAR peptide binding to NRP-1, fluorescence polarization; inhibition, % at 25 µM; actives 0.85% (n = 360,000);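 active means inhibition or corrected inhibition above about 18%, plus a signal ratio from 0.5 to 1.5, limit read from the data, passing the limit was not always enough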
# Target sequence (O14786 whole entry, looked up): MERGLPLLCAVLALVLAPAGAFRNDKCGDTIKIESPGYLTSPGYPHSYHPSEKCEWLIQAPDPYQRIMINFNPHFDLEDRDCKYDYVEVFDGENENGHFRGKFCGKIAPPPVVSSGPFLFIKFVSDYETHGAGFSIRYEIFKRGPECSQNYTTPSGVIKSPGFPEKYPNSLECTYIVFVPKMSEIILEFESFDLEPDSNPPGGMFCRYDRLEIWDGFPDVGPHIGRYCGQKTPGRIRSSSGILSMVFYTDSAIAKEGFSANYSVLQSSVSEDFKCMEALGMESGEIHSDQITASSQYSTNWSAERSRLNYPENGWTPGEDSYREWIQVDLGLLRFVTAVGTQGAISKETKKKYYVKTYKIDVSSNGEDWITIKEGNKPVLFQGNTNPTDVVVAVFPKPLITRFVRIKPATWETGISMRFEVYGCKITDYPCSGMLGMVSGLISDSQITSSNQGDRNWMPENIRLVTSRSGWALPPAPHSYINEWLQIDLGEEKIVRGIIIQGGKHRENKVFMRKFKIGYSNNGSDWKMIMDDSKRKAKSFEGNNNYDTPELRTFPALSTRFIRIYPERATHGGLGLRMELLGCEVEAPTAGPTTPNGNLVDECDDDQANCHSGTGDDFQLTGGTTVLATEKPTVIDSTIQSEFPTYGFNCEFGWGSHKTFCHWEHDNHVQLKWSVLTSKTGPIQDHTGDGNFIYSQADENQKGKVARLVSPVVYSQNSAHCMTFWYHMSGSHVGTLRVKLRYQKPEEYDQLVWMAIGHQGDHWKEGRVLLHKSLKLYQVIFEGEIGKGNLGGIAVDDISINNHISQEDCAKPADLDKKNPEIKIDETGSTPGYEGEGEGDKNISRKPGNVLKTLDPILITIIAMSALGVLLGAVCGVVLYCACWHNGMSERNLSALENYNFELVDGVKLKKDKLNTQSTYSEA
# PfM18AAP inh: blocks P. falciparum M18 aspartyl aminopeptidase; inhibition, % at 7.35 µM; actives 1.2% (n = 290,000); AID 1822; recombinant PfM18AAP, H-Glu-NHMec fluorogenic cleavage;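 active means inhibition above the campaign mean inhibition over all tested compounds plus 3 SD, cut at about 28% in these data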;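 further: 0% = plate median of test compound wells and 100% = 2 mM ZnCl2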
# APOBEC3G inh: blocks human APOBEC3G single-stranded DNA deamination | AID 493012 | recombinant A3G, ssDNA deamination FAM/TAMRA fluorescence | actives 0.28% (n = 330,000) | inhibition, % at 20 µM | Q9HC16;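 active means inhibition of at least 40% at 20 µM, with no more than 30% in the related APOBEC3A deaminase screen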;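 further: plate controls were DMSO wells with A3G for no effect and wells lacking A3G enzyme for full effect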
# ALR H2O2 inh: human ALR oxidase inhibition via reduced H2O2; purified ALR, DTT oxidation, H2O2 HRP-luminol luminescence; inhibition, % (concentration not given with the values); actives 3.8% (n = 290,000); AID 485317;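 active means mean replicate inhibition above about 79%, with every replicate also reaching it, limit read from the data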
# Yeast superoxide: lowers age-related superoxide in aged yeast cells | AID 2690 | actives 0.18% (n = 330,000) | superoxide response (% of plate mean), % at 10 µM | S. cerevisiae aged cells, superoxide DHE fluorescence; active compounds read low;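 active means superoxide response under a set limit, about three screen SD below normal, cut at about 65% in these data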;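 further: yeast aged for seven days with compound at 30 °C before DHE staining; 100% = average MFI of all compound-treated wells on the plate with controls excluded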
# APOBEC3A inh: blocks human APOBEC3A ssDNA deamination; P31941; recombinant A3A, FAM/TAMRA ssDNA deamination fluorescence; inhibition, % at 20 µM; actives 0.41% (n = 330,000); AID 493011;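 active means at least 40% inhibition at 20 µM here, with at most 30% in a related deaminase screen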;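 further: plate controls were A3A with DMSO for no effect and wells lacking A3A enzyme for full effect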
# An asterisk follows results filed as active; . = no result shown.
SMILES,NRP1-CendR mod,PfM18AAP inh,APOBEC3G inh,ALR H2O2 inh,Yeast superoxide,APOBEC3A inh
COc1cc(-c2nc3cnccn3c2Nc2c(C)cccc2C)ccc1O,-6,12,-7,98*,88,-4
Cc1cc(C(=O)NNC(=O)CCN2CCN(c3ccccc3)CC2)c2ccccc2n1,1,2,-4,98*,99,10
COC(=O)c1cccc(NC(=O)CSCc2ccccc2)c1,4,7,-10,-8,116,-6
CCCOc1ccc(-c2nc(SCc3ccccc3)[nH]c(=O)c2C#N)cc1OC,-15,-4,-5,12,103,-5
Cc1c(Cl)sn(-c2ccc(Cl)cc2)c1=O,6,58*,44*,.,.,-2
CC(=O)c1ccc(-n2nnnc2SCC(=O)Nc2cccc(NC(=O)c3ccco3)c2)cc1,-5,4,4,99*,104,2
O=C(O)/C(=C\c1ccccc1)c1ccc2ccccc2c1,21*,.,-3,-6,83,0
CCOc1cc(/C=N/Nc2ncnc(Cl)c2N)ccc1O,7,15,-1,99*,72,5
CCN(Cc1ccc(OC)c(F)c1)C(=O)c1oc2ccccc2c1COC,-7,-6,-3,0,98,0
CC(=O)NCc1ccc(C(=O)CSc2nnc(C3CC3)n2C2CC2)cc1,-1,.,-9,78*,93,-6
CC1(C)CN(c2ccccc2)N(C(=O)c2ccc(F)cc2)C1=O,4,-6,-2,100*,77,1
O=C(NC1CC1)c1sccc1-n1cccc1,-8,-2,6,100*,92,-1
O=C(Cc1ccc(Cl)cc1)NCC(=O)N1CCN(c2ccccc2)CC1,-2,1,0,29,106,2
COc1cccc(C2=NN(C(=O)c3ccccc3)C(O)(C(F)(F)F)C2)c1 (stereo not drawn),1,-17,-4,.,94,-3
Cc1cc(C)c(S(=O)(=O)c2ccccc2)c(OC(=O)c2c(Cl)cc(Cl)cc2Cl)n1,5,0,1,-1,95,1
c1ccc(C2CNCCc3ccccc32)cc1 (stereo not drawn),-2,-5,-5,-2,102,0
CN1CCN(c2ccc(S(=O)(=O)N3CCCCC3)cn2)CC1,-11,14,-3,2,107,1
COCCCNC(=S)N(CCCO)Cc1cc2cc3c(cc2[nH]c1=O)OCCO3,-1,-2,-7,-1,106,-4
Cn1cc(S(=O)(=O)N2CCOCC2)cc1C(=O)O,31*,.,7,-3,107,4
Nc1ccc(Cc2ccc(N)c(O)c2)cc1O,-58,18,.,.,.,.
Cc1cccc(NC(=O)CSCc2cc(=O)n3nc(C4CC4)sc3n2)c1,6,2,-6,98*,88,-3
Cc1ccc(-c2cnn3c(N4CCOCC4)cc(C)nc23)cc1,4,4,-5,93*,99,0
O=C(C[C@@H]1C/C=C\C[C@H](NC(=O)OCC2c3ccccc3-c3ccccc32)C(=O)OC[C@H]2CCCN2C1=O)N[C@H](CO)Cc1ccccc1,-3,.,-1,-3,105,-1
C=CCn1c(C)cc(C(=O)CSc2ccc(NC(C)=O)cc2)c1C,-2,1,0,98*,99,0
CC1(C)CC(=O)C2=C(C1)N(Cc1ccco1)C(=O)C2(NC(=O)C1CCCCC1)C(F)(F)F (stereo not drawn),6,-4,-3,0,97,1
SMILES,NRP1-CendR mod,PfM18AAP inh,APOBEC3G inh,ALR H2O2 inh,Yeast superoxide,APOBEC3A inh
N#C/C(=C\c1ccc(N2CCOCC2)o1)C(=O)NC1CCCCC1,-260,7,1,79*,79,0
Cc1ccc(NC2CCCN(C(=O)c3cn4cc(Cl)ccc4n3)C2)cc1C (stereo not drawn),5,6,0,99*,92,-3
CN1C(C(=O)Nc2ncccn2)=C(O)c2ccccc2S1(=O)=O,1,14,.,-2,108,.
O=C(NC(Cc1ccccc1)C(=O)O)/C(=C/c1ccc([N+](=O)[O-])cc1)NC(=O)c1ccccc1 (stereo not drawn),7,17,-9,96*,101,2
CC(=O)OC1CC(C)(C)N(OC(=O)c2ccc(N)cc2)C(C)(C)C1,7,0,-7,98*,85,-1
CCn1c(C)nc2cc(C(=O)NNC(=O)Nc3ccc(Cl)cc3)ccc21,-8,20,-4,40,96,1
COc1cccc(C(=O)Nc2cc(Cl)c(O)c(Cl)c2)c1,-3,5,-5,89*,111,0
COc1ccc(S(=O)(=O)NC(C)C(=O)Nc2ccc3c(c2)OCO3)cc1OC (stereo not drawn),17*,-6,-16,-8,92,-2
CN1CCN(C2CC(=O)N(CCc3ccccc3)C2=O)CC1 (stereo not drawn),-28,-17,1,-1,87,0
Cc1cc(=O)[nH]c(Nc2ccc(N(C)C)cc2)n1,9,-19,-4,99*,92,-6
CC1(C)CC(=O)c2cnn(-c3nc4ccccc4[nH]3)c2C1,-8,-2,0,94*,96,8
C=CCNC(=O)c1onc(CSc2ccc(C(C)C)cc2)c1C(=O)O,0,-2,-8,97*,89,-2
O=C(NNc1c2ccccc2nc2ccccc12)c1ccc(O)cc1O,-26,12,-1,98*,97,6
O=C(CSc1nnc(C2CC2)n1-c1ccccc1)N1CCNC1=O,20*,.,-11,-2,105,-7
CCOC(=O)c1nnc(-c2ccccc2)nc1Sc1ccccc1Cl,-5,-8,-3,97*,107,-2
CC12CCC(=O)N1C(C(=O)Nc1cc(Cl)ccc1N1CCCC1)CS2 (stereo not drawn),1,.,-10,86*,93,-3
COc1cc(/C=N/n2c(-c3cc(C)[nH]n3)n[nH]c2=S)ccc1O,-4,12,35,.,88,-6
Cc1ccc(NC(=O)c2ccc(Br)o2)c([N+](=O)[O-])c1,10,.,.,.,.,.
Cc1cc2nc(/N=C(\N)NC(=O)N3c4ccccc4Sc4ccccc43)nc(C)c2cc1C,-3,-1,.,92*,78,.
CCOC(=O)c1nnn(-c2ccccc2C#N)c1C,2,0,-2,-8,91,-2
CN1C(=O)CC(N2CCN(c3ccccc3)CC2)C1=O (stereo not drawn),0,4,-3,94*,111,3
Cc1c(C)c(C)c(C(=O)c2ccc(NC(=O)c3ccccc3C(=O)O)cc2)c(C)c1C,-7,-1,-9,96*,105,-4
CCn1nc(NS(=O)(=O)c2ccccc2)c2cc3cc(C)ccc3nc21,-1,5,-3,81*,80,-1

# Assay outcomes deposited in PubChem by several laboratories.
